Experimental data from PubChem BioAssay (Tox21).
Inconclusive results are not listed. Where a call stands in place of a potency, no number is given. The source made the active and inactive calls. Unless noted, the call rests on the fitted dose curve; in most records, active means well fitted curve in the direction sought with a large enough effect in the repeat runs; inconclusive means weak or mixed curves; inactive means no such curve, though single readings can be large; an effect the other way counts as inactive or inconclusive.

Columns and labels:
[1] = qHTS assay to identify aromatase inhibitors - cell viability counter screen (AID 743084);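 further: cells stimulated with testosterone during compound exposure; nearly all actives have a fitted effect of over 55% in size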; further: potency means the concentration at half of the fitted maximal effect
[2] = target: Aryl hydrocarbon receptor (Homo sapiens) (UniProt P35869); test: qHTS assay to identify small molecule that activate the aryl hydrocarbon receptor (AhR) signaling pathway (AID 743085);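 further: HG2L7.5c1 human HepG2 liver cells with stably integrated DRE-driven firefly reporter; series mostly up to about 70 µM; nearly all actives have a fitted effect of over 15% in size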
Chain of Aryl hydrocarbon receptor (Homo sapiens) (P35869 whole entry, looked up): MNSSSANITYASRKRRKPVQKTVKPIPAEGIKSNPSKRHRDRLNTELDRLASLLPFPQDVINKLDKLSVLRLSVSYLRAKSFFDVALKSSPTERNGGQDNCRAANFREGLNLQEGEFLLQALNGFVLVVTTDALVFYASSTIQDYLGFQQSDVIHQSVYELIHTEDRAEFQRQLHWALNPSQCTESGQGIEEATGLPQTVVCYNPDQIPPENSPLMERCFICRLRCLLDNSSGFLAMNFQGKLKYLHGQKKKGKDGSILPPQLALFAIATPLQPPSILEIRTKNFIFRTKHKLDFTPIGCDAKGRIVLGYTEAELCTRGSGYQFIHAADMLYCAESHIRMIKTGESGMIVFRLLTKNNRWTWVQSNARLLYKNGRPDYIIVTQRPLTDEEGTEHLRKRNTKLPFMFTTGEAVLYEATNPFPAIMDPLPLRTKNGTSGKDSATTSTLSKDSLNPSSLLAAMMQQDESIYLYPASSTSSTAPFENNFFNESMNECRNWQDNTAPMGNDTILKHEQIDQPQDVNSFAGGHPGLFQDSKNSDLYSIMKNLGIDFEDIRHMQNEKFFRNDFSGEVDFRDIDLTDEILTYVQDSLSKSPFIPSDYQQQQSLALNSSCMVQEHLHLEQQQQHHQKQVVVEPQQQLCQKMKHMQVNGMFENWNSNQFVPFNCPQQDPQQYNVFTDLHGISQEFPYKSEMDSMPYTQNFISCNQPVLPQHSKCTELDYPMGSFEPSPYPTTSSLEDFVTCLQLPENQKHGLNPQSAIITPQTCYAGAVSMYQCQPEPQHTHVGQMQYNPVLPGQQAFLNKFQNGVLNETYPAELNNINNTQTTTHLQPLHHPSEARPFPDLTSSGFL
Method in brief: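 24 h compound exposure, 37C, HepG2-derived HG2L7.5c1 cells with DRE-responsive luciferase. Readouts: fluorescence viability, then luminescence at room temperature after 30 min.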

[3] = qHTS assay to identify small molecule that activate the aryl hydrocarbon receptor (AhR) signaling pathway - cell viability counter screen (AID 743086); further: nearly all actives have a fitted effect of over 45% in size; further: potency means the concentration at half of the fitted maximal effect
Method in brief: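 Cytotoxicity counter screen: CellTiter-Fluor signal (30 min, 37 C) in 4000 HepG2 cells/well carrying the DRE-luciferase reporter, following 24 h compound exposure at 37 C.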

[4] = qHTS assay to identify small molecule antagonists of the peroxisome proliferator-activated receptor gamma (PPARg) signaling pathway - cell viability counter screen (AID 743194); further: nearly all actives have a fitted effect of over 55% in size
Method in brief: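 Viability was measured as CellTiter-Glo luminescence in GeneBLAzer PPARg UAS-bla HEK293H cells. These cells had been exposed 17 h at 37 C to compounds together with rosiglitazone at 50 nM final, with the beta-lactamase readout taken in the same wells.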

[5] = qHTS assay for small molecule agonists of the antioxidant response element (ARE) signaling pathway - cell viability counter screen (AID 743203; calls by dose curve; further: nearly all actives have a fitted effect of over 55% in size)
Method in brief: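 Compounds in DMSO were pinned onto ARE-bla HepG2 cells plated 5 hrs earlier at 2,000 cells/well. Sixteen hours later at 37C/5% CO2, CellTiter-Glo was added and luminescence measured after 30 min at room temperature.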

[6] = qHTS assay for small molecule activators of the heat shock response signaling pathway - cell viability counter screen (AID 743209); further: nearly all actives have a fitted effect of over 50% in size
Method in brief: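 Counter screen for cytotoxicity in HeLa HSE-bla reporter cells. Treatment was 5 h at 37 C; viability was detected by luminescent ATP assay (CellTiter-Glo) in the same wells as the beta-lactamase read.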

[7] = qHTS assay for small molecule activators of the heat shock response signaling pathway (AID 743210; active means well fitted activation curve with a large enough effect in the signal ratio in the repeat runs, with a control signal flat, not every such curve was filed as active; the % refers to the signal ratio;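 further: HeLa cells with beta-lactamase reporter driven by heat shock elements; series mostly up to about 63 µM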)
Method in brief: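 HeLa HSE-bla cells, overnight plating; cpd in DMSO 5 h, 37 C; LiveBLAzer B/G FRET substrate 2.5 h RT; fluorescence intensity read.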

[8] = qHTS assay to identify small molecule agonists of the peroxisome proliferator-activated receptor delta (PPARd) signaling pathway - cell viability counter screen (AID 743211); further: nearly all actives have a fitted effect of over 55% in size; further: potency means the concentration at half of the fitted maximal effect
Method in brief: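 Luminescent ATP viability assay (CellTiter-Glo, 30 min RT) in UAS-bla HEK293H cells carrying the PPAR delta reporter construct, 3000 cells/well, after a 17 h compound treatment at 37 C.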

[9] = qHTS assay to identify small molecule antagonists of the peroxisome proliferator-activated receptor delta (PPARd) signaling pathway - cell viability counter screen (AID 743213); further: nearly all actives have a fitted effect of over 50% in size; further: potency means the concentration at half of the fitted maximal effect
Method in brief: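 HEK293H PPARd UAS-bla cells, 5 h pre-incubation, compound + L165041 300 nM final, 17 h 37 C; B/G FRET substrate 2 h RT; then CellTiter-Glo 30 min RT, luminescence.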

[10] = qHTS assay to identify small molecule agonists of the farnesoid-X-receptor (FXR) signaling pathway - cell viability counter screen (AID 743218); further: nearly all actives have a fitted effect of over 45% in size
Method in brief: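 After 16 h at 37 C with test compounds, FXR-bla HEK 293T cells were given LiveBLAzer B/G substrate for 2 h at RT and then CellTiter-Glo; luminescence was taken after 30 min.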

[11] = target: Bile acid receptor (Homo sapiens) (UniProt Q96RI1); test: qHTS assay to identify small molecule agonists of the farnesoid-X-receptor (FXR) signaling pathway (AID 743220; active means well fitted activation curve with a large enough effect in the signal ratio in the repeat runs, not every such curve was filed as active; the % refers to the signal ratio)
Chain of Bile acid receptor (Homo sapiens) (Q96RI1 whole entry, looked up): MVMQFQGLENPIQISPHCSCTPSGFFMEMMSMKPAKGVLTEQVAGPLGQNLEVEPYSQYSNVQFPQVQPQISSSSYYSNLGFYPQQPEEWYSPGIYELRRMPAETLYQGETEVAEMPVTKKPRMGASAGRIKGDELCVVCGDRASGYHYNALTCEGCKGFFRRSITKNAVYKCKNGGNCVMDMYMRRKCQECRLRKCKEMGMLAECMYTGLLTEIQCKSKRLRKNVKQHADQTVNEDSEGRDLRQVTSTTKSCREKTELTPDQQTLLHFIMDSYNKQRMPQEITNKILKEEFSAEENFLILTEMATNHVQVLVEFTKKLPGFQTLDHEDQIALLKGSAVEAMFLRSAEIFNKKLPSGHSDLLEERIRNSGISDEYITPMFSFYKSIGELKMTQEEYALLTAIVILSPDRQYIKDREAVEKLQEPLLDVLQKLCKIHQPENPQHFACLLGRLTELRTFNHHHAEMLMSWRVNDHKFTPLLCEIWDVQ
Method in brief: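 Beta-lactamase reporter under UAS control in GeneBLAzer FXR HEK 293T cells (5000/well) measured with LiveBLAzer FRET substrate after 2 h at room temperature. Compound exposure lasted 16 h at 37C.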

[12] = target: Vitamin D3 receptor (Homo sapiens) (UniProt P11473); test: qHTS assay to identify small molecule agonists of the vitamin D receptor (VDR) signaling pathway (AID 743222; calls by dose curve)
Chain of Vitamin D3 receptor (Homo sapiens) (P11473 whole entry, looked up): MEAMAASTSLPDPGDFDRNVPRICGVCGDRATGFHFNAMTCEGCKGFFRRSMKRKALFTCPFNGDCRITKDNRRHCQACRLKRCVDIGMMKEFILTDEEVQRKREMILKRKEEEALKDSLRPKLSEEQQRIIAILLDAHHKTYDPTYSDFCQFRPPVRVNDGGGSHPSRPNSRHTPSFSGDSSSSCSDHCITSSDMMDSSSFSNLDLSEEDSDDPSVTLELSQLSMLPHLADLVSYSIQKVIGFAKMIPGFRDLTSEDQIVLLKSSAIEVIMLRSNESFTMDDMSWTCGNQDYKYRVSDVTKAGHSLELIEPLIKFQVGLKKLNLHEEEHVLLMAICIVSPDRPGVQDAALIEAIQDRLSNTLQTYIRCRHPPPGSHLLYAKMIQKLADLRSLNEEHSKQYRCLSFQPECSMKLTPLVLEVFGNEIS
Method in brief: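 VDR-bla cells were seeded, left 4 h, treated with compounds in DMSO for 16 h, incubated 2 h at RT with B/G FRET substrate, and read for fluorescence.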

[13] = target: Vitamin D3 receptor (Homo sapiens) (UniProt P11473); test: qHTS assay to identify small molecule antagonists of the vitamin D receptor (VDR) signaling pathway (AID 743223; active means well fitted inhibition curve with a large enough effect in the signal ratio in the repeat runs, not every such curve was filed as active; the % refers to the signal ratio)
Method in brief: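 Agonist 1alpha,25-dihydroxyvitamin D3 (3 nM in well) was added with each compound to VDR-bla cells preincubated 4 h. Cells stood 16 h at 37C, then FRET substrate 2 h at room temperature; fluorescence intensity recorded.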

[14] = target: Peroxisome proliferator-activated receptor gamma (Homo sapiens) (UniProt P37231); test: qHTS assay to identify small molecule antagonists of the peroxisome proliferator-activated receptor gamma (PPARg) signaling pathway (AID 743191; calls by dose curve; further: nearly all actives have a fitted effect of over 30% in size; further: potency means the concentration at half of the fitted maximal effect)
Chain of Peroxisome proliferator-activated receptor gamma (Homo sapiens) (P37231 whole entry, looked up): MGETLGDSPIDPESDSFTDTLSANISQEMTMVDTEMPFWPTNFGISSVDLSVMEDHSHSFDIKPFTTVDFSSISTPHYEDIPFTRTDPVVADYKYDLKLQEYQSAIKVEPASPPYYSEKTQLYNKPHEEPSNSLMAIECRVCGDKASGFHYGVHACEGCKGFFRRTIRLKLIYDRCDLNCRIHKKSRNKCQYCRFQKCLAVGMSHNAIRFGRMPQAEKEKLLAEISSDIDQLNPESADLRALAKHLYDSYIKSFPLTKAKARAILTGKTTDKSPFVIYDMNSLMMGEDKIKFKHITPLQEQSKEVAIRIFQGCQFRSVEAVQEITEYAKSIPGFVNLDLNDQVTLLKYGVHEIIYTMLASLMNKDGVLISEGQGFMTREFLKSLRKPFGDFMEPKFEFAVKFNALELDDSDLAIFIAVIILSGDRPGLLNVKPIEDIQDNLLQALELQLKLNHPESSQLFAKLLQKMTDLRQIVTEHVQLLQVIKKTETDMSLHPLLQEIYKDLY
Method in brief: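 Beta-lactamase reporter under UAS control in HEK293H PPARg-bla cells; compound treatment 17 h at 37C. Read-out: fluorescence intensity after 1 h room-temperature incubation with LiveBLAzer B/G FRET substrate.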

[15] = target: Peroxisome proliferator-activated receptor delta (Homo sapiens) (UniProt Q03181); test: qHTS assay to identify small molecule agonists of the peroxisome proliferator-activated receptor delta (PPARd) signaling pathway (AID 743212; calls by dose curve)
Chain of Peroxisome proliferator-activated receptor delta (Homo sapiens) (Q03181 whole entry, looked up): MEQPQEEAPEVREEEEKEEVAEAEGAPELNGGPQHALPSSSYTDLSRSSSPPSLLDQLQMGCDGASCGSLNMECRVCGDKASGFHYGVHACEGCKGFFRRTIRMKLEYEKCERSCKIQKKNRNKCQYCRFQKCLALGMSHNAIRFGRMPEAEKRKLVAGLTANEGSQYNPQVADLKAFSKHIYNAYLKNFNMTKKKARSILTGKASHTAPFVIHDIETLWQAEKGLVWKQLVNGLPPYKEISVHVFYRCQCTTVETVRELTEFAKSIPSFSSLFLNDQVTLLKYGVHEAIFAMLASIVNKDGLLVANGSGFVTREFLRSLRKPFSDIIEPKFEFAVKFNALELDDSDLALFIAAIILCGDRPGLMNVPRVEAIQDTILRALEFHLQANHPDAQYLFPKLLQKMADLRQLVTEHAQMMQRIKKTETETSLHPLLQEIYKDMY
Method in brief: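 HEK293H PPARd-bla cells; 5 h preincubation 37 C/5% CO2; compound (DMSO) 37 C; LiveBLAzer B/G FRET substrate 2 h RT; fluorescence intensity.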

[16] = target: Peroxisome proliferator-activated receptor delta (Homo sapiens) (UniProt Q03181); test: qHTS assay to identify small molecule antagonists of the peroxisome proliferator-activated receptor delta (PPARd) signaling pathway (AID 743215; active means well fitted inhibition curve with a large enough effect in the signal ratio in the repeat runs, not every such curve was filed as active; the % refers to the signal ratio;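 further: cells stimulated with agonist L165041 at 300 nM final during compound exposure; series mostly up to about 62 µM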)
Method in brief: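 With L165041 present at 300 nM final, compounds were incubated 17 h at 37 C on PPARd UAS-bla HEK293H cells. A FRET-based beta-lactamase substrate was then applied for 2 h at room temperature and fluorescence intensity recorded.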

[17] = qHTS assay to identify small molecule antagonists of the farnesoid-X-receptor (FXR) signaling pathway - cell viability counter screen (AID 743221; active means well fitted cell-killing curve with a large enough effect in the repeat runs, not every such curve was filed as active; further: nearly all actives have a fitted effect of over 50% in size)
Method in brief: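 In GeneBLAzer FXR-UAS-bla HEK 293T cells stimulated with 50 uM chenodeoxycholic acid (final), compounds acted for 16 h at 37 C. Viability was assessed afterwards by CellTiter-Glo luminescence.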

[18] = qHTS assay for small molecule agonists of the antioxidant response element (ARE) signaling pathway (AID 743202; active means well fitted activation curve with a large enough effect in the signal ratio in the repeat runs, not every such curve was filed as active; the % refers to the signal ratio; further: potency means the concentration at half of the fitted maximal effect)
Method in brief: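 Quantitative high-throughput format in HepG2 cells bearing an integrated ARE-beta-lactamase reporter. Compound exposure lasted 16 h at 37 C, and fluorescence was read 2 h after adding LiveBLAzer B/G substrate at room temperature.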

[19] = target: Bile acid receptor (Homo sapiens) (UniProt Q96RI1); test: qHTS assay to identify small molecule antagonists of the farnesoid-X-receptor (FXR) signaling pathway (AID 743217; active means well fitted inhibition curve with a large enough effect in the signal ratio in the repeat runs, not every such curve was filed as active; the % refers to the signal ratio)
Method in brief: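 In this cell-based antagonist screen, inhibition of CDCA-driven (50 uM final) UAS-beta-lactamase expression in HEK 293T cells was measured by FRET fluorescence following 16 h compound exposure at 37 °C.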

| Structure (SMILES) | Potency [1] | Potency [2] | Potency [3] | Potency [4] | Potency [5] | Potency [6] | outcome [7] | Potency [8] | Potency [9] | Potency [10] | outcome [11] | outcome [12] | Potency [13] | Potency [14] | outcome [15] | outcome [16] | Potency [17] | Potency [18] | outcome [19] |
| --- | --- | --- | --- | --- | --- | --- | --- | --- | --- | --- | --- | --- | --- | --- | --- | --- | --- | --- | --- |
| Cc1cc(CC(=O)O)c(C)n1-c1ccc(Cl)cc1 | inactive | inactive | inactive | inactive | inactive | inactive | inactive | inactive | inactive | inactive | inactive | inactive | inactive | – | – | – | – | – | – |
| CC(C)(C)c1ccc(S)cc1 | inactive | inactive | inactive | inactive | inactive | inactive | – | inactive | inactive | inactive | – | inactive | inactive | inactive | inactive | inactive | inactive | – | – |
| Cc1ccc(C(C)c2ccc(C)c(C)c2)cc1C | inactive | inactive | inactive | inactive | inactive | inactive | inactive | inactive | inactive | inactive | – | inactive | inactive | inactive | inactive | inactive | inactive | – | – |
| CCc1nn(C2CCCCC2)c2cc(C3(C#N)CCC(C(=O)O)CC3)ccc12 (stereo unspecified) | 54.5 µM (active) | inactive | 24.3 µM (active) | inactive | inactive | inactive | inactive | inactive | inactive | inactive | inactive | inactive | inactive | – | inactive | – | inactive | 27.3 µM (active) | – |
| CCCCCc1ccc(N)cc1 | inactive | inactive | inactive | inactive | – | inactive | inactive | inactive | – | inactive | – | inactive | inactive | inactive | inactive | – | inactive | – | – |
| CC[C@H](C)[C@@H](C(=O)O)n1sc2ccccc2c1=O | inactive | inactive | inactive | inactive | inactive | inactive | inactive | inactive | inactive | – | inactive | inactive | inactive | – | inactive | inactive | – | – | inactive |
| O=C(Nc1ccccc1)OCC(CN1CCCCC1)OC(=O)Nc1ccccc1 (stereo unspecified) | inactive | inactive | inactive | inactive | inactive | inactive | inactive | 26.6 µM (active) | 26.6 µM (active) | – | inactive | inactive | – | 16.8 µM (active) | – | – | – | – | – |
| CCCCCCCCCC=O | inactive | inactive | inactive | inactive | inactive | inactive | inactive | inactive | inactive | – | – | inactive | inactive | – | – | – | inactive | – | – |
| CC(C)(C)c1ccc(OCC2CO2)cc1 (stereo unspecified) | inactive | inactive | inactive | inactive | inactive | inactive | – | inactive | inactive | inactive | – | inactive | inactive | – | inactive | – | inactive | inactive | – |
